# Laboratory results from PubChem BioAssay AID434962 (The Scripps Research Institute Molecular Screening Center, 2010).
# Screen size: about 320,000 compounds; about 1,300 (0.41%) were called active. The list comes from a sample in which actives are over-represented; it also holds similar structures and randomly drawn compounds. Values without a mark were called inactive.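 How the source made its calls: active means percent inhibition above the average of all tested compounds plus 3 SD, set per screening campaign (cut at about 16% in these data); inactive means the rest.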
# Target: Insulin-degrading enzyme (Homo sapiens) (UniProt P14735)
# Sequence (P14735 whole entry, looked up): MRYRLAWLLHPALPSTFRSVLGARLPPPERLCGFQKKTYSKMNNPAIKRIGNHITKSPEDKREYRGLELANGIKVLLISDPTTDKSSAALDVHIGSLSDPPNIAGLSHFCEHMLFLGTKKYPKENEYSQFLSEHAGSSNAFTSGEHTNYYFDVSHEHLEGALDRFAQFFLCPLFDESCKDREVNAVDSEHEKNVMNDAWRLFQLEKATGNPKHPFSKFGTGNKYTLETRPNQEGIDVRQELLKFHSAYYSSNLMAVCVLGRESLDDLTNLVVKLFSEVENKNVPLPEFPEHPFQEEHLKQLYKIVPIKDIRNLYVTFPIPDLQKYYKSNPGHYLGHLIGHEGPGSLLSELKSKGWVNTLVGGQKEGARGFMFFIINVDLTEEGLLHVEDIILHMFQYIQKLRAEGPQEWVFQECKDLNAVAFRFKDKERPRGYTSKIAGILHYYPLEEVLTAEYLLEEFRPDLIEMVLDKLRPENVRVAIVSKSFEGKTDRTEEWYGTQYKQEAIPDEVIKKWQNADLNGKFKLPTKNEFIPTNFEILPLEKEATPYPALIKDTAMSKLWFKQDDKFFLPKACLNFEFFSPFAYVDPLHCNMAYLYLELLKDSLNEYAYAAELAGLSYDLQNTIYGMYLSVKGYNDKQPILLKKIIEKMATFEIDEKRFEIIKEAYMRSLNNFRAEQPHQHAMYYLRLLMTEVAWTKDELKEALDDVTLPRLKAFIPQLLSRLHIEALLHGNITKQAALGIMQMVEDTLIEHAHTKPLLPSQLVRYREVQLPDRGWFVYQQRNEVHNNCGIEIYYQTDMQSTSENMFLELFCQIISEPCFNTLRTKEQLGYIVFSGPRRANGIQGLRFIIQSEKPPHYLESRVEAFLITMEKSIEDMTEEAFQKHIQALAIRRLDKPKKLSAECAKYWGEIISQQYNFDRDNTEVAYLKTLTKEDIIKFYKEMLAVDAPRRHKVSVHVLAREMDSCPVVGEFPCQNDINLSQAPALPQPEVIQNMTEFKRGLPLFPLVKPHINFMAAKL
# Experiment: cellular IDE Abeta-cleavage inhibition – fluorescence polarization, HEK cells, FAbetaB substrate, primary screen (AID 434962);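 further: IDE supplied by intact live HEK cells; FP after avidin binding of uncleaved biotin substrate so inhibition keeps polarization high; 0% = DMSO wells and 100% = 60 µM reference IDE inhibitor Ii1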
# Details: at 5.59 µM, stronger effect = higher value
row,SMILES,inhibition
1,CC(=O)CC(CC(=O)NC1CCCCC1)c1ccccc1 (stereo not given),-6.38%
2,COc1ccccc1N(C)C(=O)c1cc(S(=O)(=O)N2CCc3ccccc32)cn1C,-0.28%
3,CCOc1cc(/C=C2/C(=N)N3OC(C)=CC3=NC2=O)ccc1OC,0.06%
4,O=C(c1cccnc1)N(c1cc2sc(=O)oc2c2ccccc12)S(=O)(=O)c1ccccc1,20.4% (active)
5,COC1=C/C(=C/c2c(N)n3nc(CC(=O)N4CCOCC4)sc3nc2=O)C=CC1=O,12.1%
6,Cc1ccc(NC(=S)NC(=O)c2ccc(-c3ccccc3)cc2)cc1,0.29%
7,N#CC1=C(N)Oc2c(sc3ccccc23)C1c1ccco1 (stereo not given),37.7% (active)
8,CC(=O)NCCc1ccc(S(=O)(=O)N(C)C2CCS(=O)(=O)C2)cc1 (stereo not given),-0.05%
9,CNC(=O)c1ccsc1NC(=O)c1ccc(S(=O)(=O)N2CCOCC2)cc1,6.05%
10,O=[N+]([O-])c1ccc(N(CCO)Cc2ccccc2)c([N+](=O)[O-])c1,0.66%
11,Cn1ncc2c(N3CCCCC3)nc(NCCCO)nc21,4.87%
12,Cc1cccc(C)c1NC(=O)COC(=O)c1ccccc1O,3.87%
13,O=C(CN1C(=O)C2C3CCC(C3)C2C1=O)Oc1ccc2ccccc2c1 (stereo not given),-0.24%
14,CN1CCNC(=O)C1CC(=O)NCCC1=CCCCC1 (stereo not given),1.39%
15,O=C(c1cccc(Br)c1)N1CCN(C2=NS(=O)(=O)c3ccccc32)CC1,-5.26%
16,O=C(/C=C(O)/C=C/c1ccc(O)cc1)/C=C/c1ccc(O)cc1,138% (active)
17,CN1CCC(=NNC(=O)c2ccc(N(Cc3ccc(Cl)cc3)S(C)(=O)=O)cc2)CC1,8.43%
18,COc1ccc(/C=C(\C#N)c2c[nH]c3ccccc23)cc1,-0.68%
19,O=C(NCCc1c[nH]c2ccccc12)C1CCN(Cc2ccc(Br)cc2)CC1,-4.77%
20,COc1ccc(NS(=O)(=O)c2cc3c(cc2C)N(C(C)=O)CCO3)cc1,2.34%

row,SMILES,inhibition
1,COc1cc(/C=C(\C#N)c2nc3ccccc3[nH]2)ccc1O,121% (active)
2,Cn1c2ccccc2c2cc(/C=C(\NC(=O)c3ccccc3)C(=O)NCC(=O)O)ccc21,32.5% (active)
3,O=C(Nc1cccc(NC(=O)N2CCN(c3ccccc3)CC2)c1)N1CCN(c2ccccc2)CC1,3.98%
4,CCC(C)(C)NC(=O)CN(C(=O)CCC(=O)Nc1nccs1)c1ccc2c(c1)OCO2,-1.66%
5,CCCCc1ccc(NC(=O)NCc2cccnc2)cc1,4.26%
6,COc1ccc2c(c1)c1nc3n(c(=O)c1n2CC(=O)Nc1ccccc1)CCS3,-0.03%
7,CCN(CC)C(=O)CSC(Nc1cccc(F)c1)=C(C#N)C#N,31.4% (active)
8,O=C(c1cccs1)n1nc(NCc2ccccc2)nc1NCc1ccccc1,-0.3%
9,O=C(O)c1cc(S(=O)(=O)NC2CCCc3ccccc32)ccc1O (stereo not given),-0.45%
10,O=C1CCN(CCCc2ccccc2)CCN1CCO,9.53%
11,CC1CCCCN1S(=O)(=O)CCNC(=O)c1ccccc1 (stereo not given),1.88%
12,CCc1ccc(N(CC(=O)NCc2cccnc2)S(=O)(=O)c2ccccc2)cc1,8.22%
13,Cc1ccccc1NC(=O)C(C)c1ccc(-c2ccccc2)c(F)c1 (stereo not given),4.53%
14,CCCCc1cc(=O)oc2c(C)c(OCC(=O)N3CCC(C(N)=O)CC3)ccc12,21.3% (active)
15,O=C(Nc1sc2c(c1C(=O)O)CCC2)c1ccccc1F,-2.01%
16,COc1ccc(CNC(=O)/C(C#N)=C/c2cccc(OC)c2OC)cc1,2.96%
17,Cc1ccc(C(=O)c2ccc(N3CCN(C)CC3)c([N+](=O)[O-])c2)cc1,-2.73%
18,CCOC(=O)/C(C#N)=C/c1ccc(N2CCN(Cc3ccccc3)CC2)cc1,3.39%
19,CCn1c(O)c(N=NC2=NC(=O)CS2)c2cc(C)ccc21,5.14%
20,Cc1ccc(S(=O)(=O)N2CCN(CC(=O)N/N=C/c3ccc(Br)s3)CC2)cc1,2.15%

row,SMILES,inhibition
1,CCCN(CCC)S(=O)(=O)c1ccc(C(=O)N2CC3CCC(CC3)C2)cc1,-1.85%
2,CCc1ccc(CNC(=O)C2CC(=O)N(CCc3ccc(C)cc3)C2)cc1 (stereo not given),-4.43%
3,Oc1ccc(N=Cc2sc3ccccc3c2Cl)cc1,0.23%
4,CCN1CCN(C(=O)C2CCCN(S(=O)(=O)c3ccc(OC)c(OC)c3)C2)CC1 (stereo not given),-5.73%
5,CCOc1cc(C(=O)Nc2ncccn2)cc(OCC)c1OCC,-0.15%
6,COc1cc(C(=O)Nc2cc(C(F)(F)F)ccc2-n2cncn2)cc(OC)c1OC,-10.1%
7,Cc1nnc2n1N=C(c1ccc3c(c1)NC(=O)CO3)CS2,4.61%
8,Cc1cc(Cl)ccc1OCCCC(=O)NCc1ccncc1,22.1% (active)
9,CC(=O)c1cc(NC(=O)c2ccccc2)c(=O)oc1/C=C/N(C)C,16.3% (active)
10,C=CCC1=C/C(=C\c2c(N)n3nc(CC(=O)N4CCOCC4)sc3nc2=O)C=C(OC)C1=O,68.9% (active)
11,CC(C(=O)c1ccc(-c2ccccc2)cc1)[n+]1cccc(Br)c1 (stereo not given),23.5% (active)
12,CCN1C(=S)N[C@@H](CCc2ccccc2)[C@H](C(=O)OC)[C@H]1C,0.06%
13,COC(=O)c1ccc(/C=C/c2c(-c3ccc(OC)cc3)sc3ccccc23)cc1,1.82%
14,COc1ccc(-c2[nH]ncc2/C=N/NC(=O)c2cc(Br)ccc2O)c(OC)c1,1.62%
15,CN(C1CCS(=O)(=O)C1)S(=O)(=O)c1ccc2ccccc2c1 (stereo not given),5.04%
16,O=C(CCc1ccc(S(=O)(=O)N2CCOCC2)cc1)Nc1ccc2ccccc2c1,26.8% (active)
17,O=C(/C=C/c1ccc(OCc2c(F)cccc2Cl)cc1)N1CCOCC1,21.1% (active)
18,COc1ccc(C(=O)Nc2nc(-c3ccc(S(=O)(=O)N4CCOCC4)cc3)cs2)cc1,24.5% (active)
19,O=C(OCC(=O)N1CCCCC1)c1ccc(OC(F)(F)F)cc1,7.21%
20,CCc1ccccc1N(CC(=O)N1CCN(c2ccccc2F)CC1)S(C)(=O)=O,-4%
